Measurements taken from PubChem BioAssay AID2315 (National Center for Advancing Translational Sciences (NCATS), 2010).
In all, about 290,000 compounds went through this assay and about 27,000 (9.3%) were called active. The full list was thinned out, with actives kept by preference. A number with no mark means an inactive call. Cut-off read from the data, not from the text of the source: active = inhibition mostly above about 28% (no sharp cut-off); inactive = mostly below about 43%.

Test: A qHTS for Small Molecule Inhibitors of Shiga Toxin; note: 0% is about no effect
Conditions: Vero cells, Shiga toxin protein synthesis inhibition reporter; at 38.7 µM, active compounds read high

In order of falling inhibition:
1. COc1ccc2nc(NC(=O)[C@@H]3CCCN3C(=O)c3cccs3)sc2c1  60.1%
2. CCn1c(SCC(=O)Nc2nc3ccc(OC)cc3s2)nnc1-c1ccoc1C  56.7%
3. COc1ccccc1-c1nc(SC)n[nH]1  50.6%
4. COC(=O)c1cc(C)sc1NC(=O)CC1Nc2ccccc2NC1=O (configuration not stated)  46.2%
5. O=C(Nc1ccc([N+](=O)[O-])cc1)OCCc1ccccn1  44%
6. Cc1cccc(OCC(O)Cn2c(N3CCCCC3)nc3c2c(=O)[nH]c(=O)n3C)c1 (configuration not stated)  35.6%
7. COc1ccc2nc(Nc3nc4ccc(NC(C)=O)cc4s3)sc2c1  35.3%
8. O=C1CSC(=S)N1/N=C/c1ccc(O)c([N+](=O)[O-])c1  34.5%
9. O=C(NCCN1CCOCC1)c1c(F)c(F)c(F)c(F)c1F  33.6%
10. COc1ccc(CNC(=O)c2ccc(Br)s2)cc1OC  31.8%
11. O=C(N/N=C/c1c(O)n(C2CC2)c(=S)[nH]c1=O)c1ccccc1Cl  30.7%
12. Cc1cc(NC(=O)CCC(=O)N(CC(=O)NC2CCCC2)c2ccc(F)cc2)no1  29.9%
13. OCCNc1nc(Nc2ccc(Cl)c(Cl)c2)nc2ccccc12  29.5%
14. Cc1ccc(NC(=O)c2ccccn2)cc1S(=O)(=O)N1CCOCC1  28%
15. O=[N+]([O-])C(=c1ccc2c(c1)N1C3=C(CCCC3)CC3CCCCC31N=2)[N+](=O)[O-] (configuration not stated)  27.4%
16. CCOc1cccc(/C=N/NC(=S)NCCN2CCOCC2)c1O  22.8%
17. CSc1ccc(NC(=O)/C=C/C(=O)O)cc1  18.3%
18. CCOC(=O)c1nc(Nc2ccc(C(=O)OC)cc2)c2ccccc2n1  17%
19. O=S(=O)(c1cccc(-c2cn3ccccc3n2)c1)N1CCCC1  16.7%
20. Cc1cc(C)c2c3c(sc2n1)C(c1ccccc1)C(C#N)=C(N)O3 (configuration not stated)  16.2%
21. Cc1ccccc1NC(=O)Cn1cc(C(=O)C2CC2)c2ccccc21  14.9%
22. COc1ccc(NC(=O)CN(C)C(=O)CNC(=O)C2CCCCC2)cc1  14.6%
23. O=C(C1CCN(S(=O)(=O)c2ccc(Br)s2)CC1)N1CCN(c2ccccc2)CC1  14.2%
24. Cc1nc2cc3c(cc2s1)OCO3  13.4%
25. Cc1ccc(CSCC2Nc3ccc(C(=O)N4CCN(c5ccc(F)cc5)CC4)cc3NC2=O)cc1 (configuration not stated)  13.1%
26. CCOc1ccc(NC(=O)CC2NCCNC2=O)cc1 (configuration not stated)  13.1%
27. N#CC1(NC(=O)COC(=O)CCN=C2NS(=O)(=O)c3ccccc32)CCCCC1  12.6%
28. O=C(CC(=O)N/N=C\c1ccc(F)cc1)NCCc1ccccc1  10.7%
29. C=CCN(CC=C)C(=O)COC(=O)c1n[nH]c2ccccc12  10.1%
30. COC(=O)[C@@H](NC(=O)Nc1cc(Cl)ccc1C)C(C)C  8.66%
31. COc1ccc(CN(C)C(=O)CC(c2ccccc2)c2ccccc2)cc1  6.72%
32. Cc1ccc(C(=O)NC23CC4CC(CC(C4)C2)C3)c(Cl)c1  6.22%
33. O=C(c1ccccc1)N1CCN(C(=O)c2cc3nc(-c4ccccc4)cc(C(F)(F)F)n3n2)CC1  3.38%
34. CCN(CC)CCNCC(=O)Nc1ccc(Oc2ccccc2)cc1  3.13%
35. CCN(CC)CCCNC(=O)c1c(O)c2cc(F)cc3c2n(c1=O)C(C)CC3 (configuration not stated)  2.56%
36. COc1cccc(CNC(=O)Cc2csc(Nc3nc(=S)[nH]c4ccccc34)n2)c1  1.99%
37. CCc1ccc(NC(=O)CC2C(=O)NCCN2C(=S)Nc2ccccc2)cc1 (configuration not stated)  1.19%
38. CCOc1ccc(NC(=O)c2ccc(NC(=O)C3CCCO3)cc2)cc1 (configuration not stated)  0.828%
39. Cc1c(CNCCc2ccccc2)c(C(=O)O)c(C)n1-c1ccccc1  -0.721%
40. O=C(O)c1ccc(/C=C2/SC(=S)N(c3cccc(C(F)(F)F)c3)C2=O)cc1  -0.926%
41. COc1ccc(C(C)C)cc1S(=O)(=O)Nc1ncn[nH]1  -1.36%
42. NNC(=O)c1nnn(-c2nonc2N)c1CN1CCCC1  -1.91%
43. CCOC(=O)c1ccccc1NC(=O)CC1Nc2ccccc2NC1=O (configuration not stated)  -1.95%
44. OCCNCCCCOc1ccccc1F  -2.38%
45. COc1ccc(N(CC(=O)Nc2cc(OC)ccc2OC)S(=O)(=O)c2c(C)noc2C)cc1  -2.51%
46. Cc1cc2c(cc1S(=O)(=O)NCc1ccc(Cl)cc1)OCC(=O)N2  -2.9%
47. CCc1nc(Nc2ccc(NC(C)=O)cc2)c2oc3ccccc3c2n1  -2.91%
48. Cc1ccc2sc(N(CCN(C)C)C(=O)/C=C/c3cccs3)nc2c1C  -3.15%
49. COc1cccc(NC(=O)CSc2nnc(Cc3ccc(OC)c(OC)c3)o2)c1  -3.46%
50. CN(CC(=O)NCCN1CCOCC1)S(=O)(=O)c1ccc(F)cc1  -3.65%
51. O=C(COC(=O)c1n[nH]c2ccccc12)NCc1ccccc1  -4.54%
52. CCN(CC)CCCNC(=S)N(CCO)Cc1cc2cc3c(cc2[nH]c1=O)OCO3  -4.73%
53. COc1cccc(NC(=O)CN(C)C(=O)Cc2ccc(Cl)cc2Cl)c1  -4.77%
54. CC1CCN(CCC(=O)Nc2ccccc2)CC1  -4.96%
55. CC1CCN(S(=O)(=O)c2ccc3c(c2)n(C)c(=O)n3C)CC1  -5.36%
56. Cc1cc(C)nc(Nc2ncn[nH]2)n1  -5.43%
57. CC(NC(=O)C1CCCN(S(=O)(=O)c2ccc(-n3cnnn3)cc2)C1)c1ccc(F)cc1 (configuration not stated)  -5.87%
58. O=C(NCCCO)c1cc2c([nH]c3ccccc32)c(-c2ccc(F)cc2)n1  -5.91%
59. Cc1[nH]c2ccccc2c1C(=O)CN1CC(C)CC(C)C1 (configuration not stated)  -6.33%
60. O=C(C1CCCN(S(=O)(=O)c2ccccc2)C1)N1CCN(c2ccc(F)cc2)CC1 (configuration not stated)  -6.64%
61. O=c1[nH]c(=S)n(C2CC2)c(O)c1/C=N/N1CCOCC1  -6.68%
62. COCCNc1ncnc2c1nc1n2CCCC1  -7.74%
63. CCOc1ccc(CNC(=O)C2CCCN(c3nnc(C)c4c(C)n(-c5ccccc5)nc34)C2)cc1 (configuration not stated)  -7.91%
64. N#CC1=C(N)Oc2c(c(=O)oc3ccccc23)C1c1ccccc1OC(=O)c1cccs1 (configuration not stated)  -8.1%
65. COCCCNC(=O)C1CC(=O)N(CCc2ccc(F)cc2)C1 (configuration not stated)  -8.38%
66. COc1cc2c(cc1OC)C(c1cccc([N+](=O)[O-])c1)=NCC2  -8.7%
67. Cn1cnc2c1c(=O)n(Cc1ccccc1C#N)c(=O)n2C  -8.82%
68. CCOC(=O)c1cc(S(=O)(=O)NCCc2ccc(OC)c(OC)c2)cn1C  -9.15%
69. COc1ccc(-n2cnc3cc(C(=O)NC4CCCC4)ccc32)cc1  -10.6%
70. COC(=O)c1ccc(NC(=O)CSc2nncc3ccc(OC)c(OC)c23)cc1  -11.5%
71. Cc1ccc(NC(=O)CSc2sc3c(O)cc(=O)[nH]c3c2C#N)cc1C  -11.9%
72. Cn1c(=O)c2c(nc(Br)n2CCSc2nc3ccccc3o2)n(C)c1=O  -12.2%
73. COc1ccc(N(Cc2ccccc2)S(=O)(=O)c2cccc(C(=O)O)c2)cc1  -12.2%
74. CCN(CC)S(=O)(=O)c1ccc2nc(COC(=O)c3n[nH]c4ccccc34)[nH]c2c1  -12.2%
75. COc1cc2c(cc1OC)C(C(=O)NCc1ccco1)C1c3ccccc3CCN1C2=O (configuration not stated)  -23.5%
76. CCn1cc(CN2CCC(C(=O)Nc3cccc(-c4cccc(Cl)c4)c3)CC2)c(C)n1  -29.7%
77. O=C(N/C(=C\c1ccc([N+](=O)[O-])cc1)C(=O)N1CCOCC1)c1cccc(Br)c1  -35.2%

For `CSc1ccc(/C=C/C(=O)NC23CC4CC(CC(C4)C2)C3)cc1`, the inhibition was 103% (active).
With `COC(=O)c1ccc(Nc2ncnc3sccc23)cc1` the inhibition was 42% (active).
For `O=C(N/N=C/c1c(O)n(C2CC2)c(=S)[nH]c1=O)c1ccccc1`, the inhibition was 84.6% (active).
In the case of `Cc1ccc(Cl)cc1NC(=O)c1ccccn1`, the inhibition is reported as 31.5% (active).
For `Fc1ccccc1OCCSc1nc2ccccc2o1`, the inhibition was 110% (active).
In the case of `COc1ccc(C(CC(=O)c2ccccc2)S(=O)(=O)c2ccccc2)cc1` (configuration not stated), the inhibition is reported as 26.9% (active).
In the case of `COc1ccc2nc(NC(=O)NC3CCCCC3)sc2c1`, the inhibition is reported as 96.4% (active).
With `COc1ccc2nc(Nc3nc4cc5c(cc4s3)OCCO5)sc2c1` the inhibition was 46.4% (active).
In the case of `COc1ccc2nc(NC(=O)c3ccc(Br)s3)sc2c1`, the inhibition is reported as 51.2% (active).
With `N#CC1=C(N)Oc2c(sc3ccccc23)C1c1ccco1` (configuration not stated) the inhibition was 139% (active).
With `O=C(NCCc1ccc(F)cc1)c1n[nH]c2ccccc12` the inhibition was 69.4% (active).
With `COc1ccc(COC(=O)c2n[nH]c3ccccc23)cc1F` the inhibition was 52.9% (active).
In the case of `COc1cccc(CNC(=O)c2n[nH]c3ccccc23)c1`, the inhibition is reported as 31.3% (active).
In the case of `Fc1ccc(-c2ccc(NCCN3CCOCC3)nn2)cc1`, the inhibition is reported as 51.7% (active).
In the case of `CCOc1cccc(/C=N/N2C(=O)CSC2=S)c1O`, the inhibition is reported as 38% (active).
For `Cc1cc(C)nc(Nc2n[nH]c(-c3ccccc3N)n2)n1`, the inhibition was 55% (active).
In the case of `CN(CC(=O)Nc1ccc(Cl)cc1)C(=O)CNC(=O)c1ccc2ccccc2c1`, the inhibition is reported as 121% (active).
With `O=C(CC1Nc2ccccc2NC1=O)Nc1ccccc1NC(=O)CC1Nc2ccccc2NC1=O` (configuration not stated) the inhibition was 73.6% (active).
With `O=C(CC1NCCNC1=O)Nc1ccc(Oc2ccccc2)cc1` (configuration not stated) the inhibition was 61.1% (active).
For `O=C(CC1Nc2ccccc2NC1=O)Nc1ccccc1` (configuration not stated), the inhibition was 38.2% (active).
